This note sets out measurements from PubChem BioAssay AID1224904 (Broad Institute, 2016).

This test is described as follows: inhibitors of DUX4-driven ZSCAN4 reporter expression, primary screen, 293T cells, Gaussia and Italica luciferase (AID 1224904).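 On activity change, negative = inhibition: 0% = median of neutral control wells and -100% = median of positive control wells.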 The settings on record: 293T-iDUX4 ZSCAN4-Gaussia luciferase reporter, 24 h, stronger effect = lower value, concentration not given here; for Gaussia minus Italica difference: measured here: selective DUX4 reporter inhibition.
[1] abbreviates: measured here: Italica tet-on control reporter.

In all, about 37,000 compounds went through this assay and about 290 (0.78%) were called active. Another 10% or so got no clear call; they are omitted.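 How the source made its calls: active means mean inhibition of at least 10% in the main channel, exceeding the control channel by a set limit; inconclusive means inhibition of 10% or more but channel gap under a set limit; inactive means mean inhibition below 10%.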 This excerpt belongs to a sample that is enriched for actives.

For `O=C(Cc1ccccc1)N1C[C@H]2[C@@H](c3ccccc31)[C@H](CO)N2C(=O)c1ccc(F)cc1`, the activity change, negative = inhibition is 0.616% (inactive) and the Gaussia minus Italica difference is -2.21%. Besides, the activity change, negative = inhibition under setting [1] was determined as 2.82%.

On to `C[C@@H]1CCCCO[C@H](CN(C)Cc2ccc(C(=O)Nc3ccccc3N)cc2)[C@H](C)CN([C@H](C)CO)C(=O)c2cc(N(C)C)ccc2O1`, for which the activity change, negative = inhibition was 1.16% (inactive) and the Gaussia minus Italica difference is 0.898%. Moreover, under setting [1], the activity change, negative = inhibition was 0.261%.

For the molecule `COCC#Cc1cnc2c(c1)C(=O)N([C@H](C)CO)C[C@H](C)[C@H](CN(C)Cc1ccc(-c3ccccc3)cc1)O2`, the activity change, negative = inhibition is -1.2% (inactive) and the Gaussia minus Italica difference was 0.393%. Also, the activity change, negative = inhibition under setting [1] was -1.59%.

For `O=C(C[C@@H]1CC[C@@H]2[C@H](COC[C@H](O)CN2CC2CCOCC2)O1)NCC1CCCCC1`, the activity change, negative = inhibition was 3.21% (inactive) and the Gaussia minus Italica difference came out at -8.33%. In addition, the activity change, negative = inhibition under setting [1] amounted to 11.5%.

Turning to `COCC(=O)N(C[C@H]1N[C@H](CO)[C@H]1c1ccc(C2=CCCCC2)cc1)C(C)C`, the activity change, negative = inhibition was 2.12% (inactive) and the Gaussia minus Italica difference is -1.6%. Besides, the activity change, negative = inhibition under setting [1] was 3.71%.

`O=C(C[C@H]1CC[C@@H]2[C@H](COC[C@@H](O)CN2C(=O)Nc2ccc(Cl)cc2)O1)NC1Cc2ccccc2C1`: the activity change, negative = inhibition is -9.05% (inactive) and the Gaussia minus Italica difference is -8.14%. Moreover, under setting [1], the activity change, negative = inhibition is -0.9%.

Regarding `Cc1ccccc1-c1ccc([C@H]2[C@H](CO)N3C(=O)CN(C(=O)c4cccnc4)C[C@@H]23)cc1`, the activity change, negative = inhibition is 6.89% (inactive) and the Gaussia minus Italica difference is -4.8%. Further, the activity change, negative = inhibition under setting [1] worked out at 11.7%.

Take `O=C(C1CCC1)N1CC2(C1)[C@H](c1ccccc1)[C@H](CO)N2Cc1nccs1`: the activity change, negative = inhibition was 12.8% (inactive) and the Gaussia minus Italica difference was 10.6%. Also, the activity change, negative = inhibition under setting [1] came to 2.26%.

As to `COc1ccc(C#Cc2ccc3c(c2)[C@H]2[C@H](CCN2Cc2nccs2)[C@@H](CO)N3)cc1`, the activity change, negative = inhibition is -46.9% (active) and the Gaussia minus Italica difference is -28.6%. The activity change, negative = inhibition under setting [1] is -18.3%.

`O=C(C1CCC1)N1C[C@@H]2N[C@H](C1)C2c1ccc(-c2cncnc2)cc1` (some centres not stated): the activity change, negative = inhibition is -25.8% (active) and the Gaussia minus Italica difference is -25.4%. Also, the activity change, negative = inhibition under setting [1] was -0.405%.

As to `CO[C@@H]1CC[C@@H]2CCOc3c(C#N)cccc3C(=O)N(C)C[C@@H](C)C(=O)N(C)C[C@@H]1O2`, the activity change, negative = inhibition was -3.12% (inactive) and the Gaussia minus Italica difference was -1.62%. Further, under setting [1], the activity change, negative = inhibition was -1.5%.

As to `CN(C)c1ccc2c(c1)[C@H]1C[C@H](CC(=O)O)O[C@H](CO)[C@H]1O2`, the activity change, negative = inhibition is 1.12% (inactive) and the Gaussia minus Italica difference was -5.64%. The activity change, negative = inhibition under setting [1] is 6.76%.

`Cc1noc(C)c1S(=O)(=O)N(C)C[C@@H]1OCc2ccccc2-c2ccccc2C(=O)N([C@@H](C)CO)C[C@H]1C`: the activity change, negative = inhibition was 1.81% (inactive) and the Gaussia minus Italica difference was found to be -10.7%. The activity change, negative = inhibition under setting [1] is 12.5%.

Consider `COc1cccc(CNC(=O)C[C@@H]2CC[C@H]3[C@@H](COc4ccc(NC(=O)c5cccs5)cc4C(=O)N3C)O2)c1`, for which the activity change, negative = inhibition is -0.0474% (inactive) and the Gaussia minus Italica difference was 2.66%. Further, the activity change, negative = inhibition under setting [1] is -2.71%.

With `COc1ccccc1C#Cc1ccc([C@H]2[C@H](CO)N3CCCCN(C(=O)C4CCC4)C[C@@H]23)cc1`, the activity change, negative = inhibition is -36.1% (active) and the Gaussia minus Italica difference is -27.4%. In addition, the activity change, negative = inhibition under setting [1] amounted to -8.62%.

For the molecule `CNC[C@H]1Oc2ncc(C#Cc3ccccc3F)cc2C(=O)N([C@H](C)CO)C[C@H]1C`, the activity change, negative = inhibition is -2.73% (inactive) and the Gaussia minus Italica difference was determined as -1.72%. In addition, the activity change, negative = inhibition under setting [1] was -1.01%.

As to `CC=Cc1ccc2n(c1=O)C[C@@H]1[C@@H](CO)[C@H](C(=O)NCCCN3CCOCC3)[C@H]2N1Cc1cocn1` (mixture of isomers), the activity change, negative = inhibition was -1.75% (inactive) and the Gaussia minus Italica difference was found to be -6.07%. In addition, the activity change, negative = inhibition under setting [1] worked out at 4.32%.

As to `CN1[C@@H]2c3ccc(-c4ccc(F)cc4)c(=O)n3C[C@H]1[C@H](CO)[C@H]2C(=O)NC1CCC1`, the activity change, negative = inhibition is 6.4% (inactive) and the Gaussia minus Italica difference is 8.27%. Under setting [1], the activity change, negative = inhibition was determined as -1.88%.

On to `CCCNC(=O)N1C[C@@H](O)COC[C@H]2O[C@@H](CC(=O)NCCCN3CCOCC3)CC[C@@H]21`, for which the activity change, negative = inhibition is -2.3% (inactive) and the Gaussia minus Italica difference is -7.76%. In addition, the activity change, negative = inhibition under setting [1] is 5.46%.

For the molecule `CCCNC(=O)N1C[C@@H](O)COC[C@H]2O[C@H](CC(=O)NCCCN3CCOCC3)CC[C@@H]21`, the activity change, negative = inhibition was 5.88% (inactive) and the Gaussia minus Italica difference was -0.509%. Moreover, the activity change, negative = inhibition under setting [1] was found to be 6.39%.

For `C[C@@H](O)C#Cc1ccc([C@@H]2[C@H]3CN(S(=O)(=O)c4ccccc4)CCCCN3[C@H]2CO)cc1`, the activity change, negative = inhibition is 25.7% (inactive) and the Gaussia minus Italica difference came out at 12.9%. Moreover, the activity change, negative = inhibition under setting [1] is 12.9%.

In the case of `CO[C@H]1CN(C)C(=O)c2ccc(NC(=O)Nc3ccccc3)cc2OC[C@@H](C)N(C(=O)CC2CC2)C[C@@H]1C`, the activity change, negative = inhibition is -6.56% (inactive) and the Gaussia minus Italica difference worked out at -11.9%. The activity change, negative = inhibition under setting [1] was 5.38%.

Consider `CCC(=O)N1CC2(C1)[C@@H](c1ccccc1)[C@H](CO)N2CC1CCOCC1`, for which the activity change, negative = inhibition is -0.159% (inactive) and the Gaussia minus Italica difference is -9.09%. For the same molecule, the activity change, negative = inhibition under setting [1] was found to be 8.93%.

Consider `O=C(C[C@@H]1CC[C@H]2[C@@H](COC[C@H](O)CN2C(=O)Nc2ccccc2)O1)NCCc1ccncc1`, for which the activity change, negative = inhibition is -0.33% (inactive) and the Gaussia minus Italica difference was -7.36%. Moreover, under setting [1], the activity change, negative = inhibition is 7.03%.

On to `CCCC#Cc1ccc([C@H]2[C@@H](CO)N3CCCCN(C(=O)c4ccc5c(c4)OCO5)C[C@@H]23)cc1`, for which the activity change, negative = inhibition is -4.6% (inactive) and the Gaussia minus Italica difference was -8.43%. The activity change, negative = inhibition under setting [1] was 3.84%.

As for `O=C(NC[C@@H]1[C@@H](c2ccccc2)[C@H](CO)N1C(=O)Cc1cccnc1)C1CC1`, the activity change, negative = inhibition is 3.18% (inactive) and the Gaussia minus Italica difference turned out to be -1.42%. For the same molecule, the activity change, negative = inhibition under setting [1] was 4.6%.

For the molecule `O=C(Nc1ccccc1)N1C[C@H]2[C@@H](c3ccccc31)[C@H](CO)N2Cc1ccc(F)cc1`, the activity change, negative = inhibition is -5.39% (inactive) and the Gaussia minus Italica difference is -5.35%. Further, the activity change, negative = inhibition under setting [1] was -0.0374%.

As for `COc1ccccc1C#Cc1ccc([C@@H]2[C@@H](CO)N3CCCCN(S(C)(=O)=O)C[C@@H]23)cc1`, the activity change, negative = inhibition is -1.08% (inactive) and the Gaussia minus Italica difference was -6.73%. In addition, the activity change, negative = inhibition under setting [1] is 5.65%.

As for `CN1C(=O)c2cc(NS(=O)(=O)c3ccc(Cl)cc3)ccc2OC[C@H]2O[C@@H](CC(=O)O)CC[C@H]21`, the activity change, negative = inhibition was 2.17% (inactive) and the Gaussia minus Italica difference was 2.63%. Also, under setting [1], the activity change, negative = inhibition was -0.461%.

Turning to `CNC(=O)C[C@H]1CC[C@@H]2[C@H](COc3ccc(NC(=O)Nc4ccc(F)c(F)c4)cc3C(=O)N2C)O1`, the activity change, negative = inhibition is -0.979% (inactive) and the Gaussia minus Italica difference is 2.86%. Further, the activity change, negative = inhibition under setting [1] was -3.84%.

For `CC(C)NC(=O)N1[C@H](CO)[C@H](c2ccccc2)C12CN(C(=O)Cc1cccnc1)C2`, the activity change, negative = inhibition was 1.09% (inactive) and the Gaussia minus Italica difference is -4.76%. The activity change, negative = inhibition under setting [1] is 5.85%.

For the molecule `Cc1noc(C)c1NC(=O)N[C@@H]1C=C[C@H](CC(=O)N2CCCCC2)O[C@H]1CO`, the activity change, negative = inhibition is 5.84% (inactive) and the Gaussia minus Italica difference is 4.2%. Also, the activity change, negative = inhibition under setting [1] is 1.64%.

In the case of `CC(C)NC(=O)N1[C@H](CO)[C@@H]2c3ccccc3N(C(=O)Nc3cccc(Cl)c3)C[C@@H]21`, the activity change, negative = inhibition is 5.76% (inactive) and the Gaussia minus Italica difference is 3.13%. For the same molecule, the activity change, negative = inhibition under setting [1] is 2.62%.

As for `COc1ccc(NC(=O)N(C)C[C@@H]2OCc3cn(nn3)CCCC(=O)N([C@H](C)CO)C[C@H]2C)c(OC)c1`, the activity change, negative = inhibition is -6.81% (inactive) and the Gaussia minus Italica difference is -11.6%. In addition, the activity change, negative = inhibition under setting [1] was found to be 4.76%.

As for `COCC(=O)Nc1ccc2c(c1)C(=O)N(C)[C@@H]1CC[C@@H](CC(=O)NCCCN(C)C)O[C@@H]1CO2`, the activity change, negative = inhibition was -2.75% (inactive) and the Gaussia minus Italica difference is -2.33%. In addition, the activity change, negative = inhibition under setting [1] came out at -0.412%.

On to `CCCC(=O)Nc1ccc2c(c1)C(=O)N(C)[C@@H]1CC[C@H](CC(=O)NCCN3CCCCC3)O[C@@H]1CO2`, for which the activity change, negative = inhibition is -1.36% (inactive) and the Gaussia minus Italica difference was -6.6%. Besides, the activity change, negative = inhibition under setting [1] is 5.24%.

As to `CCCNC(=O)Nc1ccc2c(c1)C(=O)N(C)C[C@H](OC)[C@H](C)CN[C@@H](C)CO2`, the activity change, negative = inhibition was 5.48% (inactive) and the Gaussia minus Italica difference stood at 1.03%. For the same molecule, the activity change, negative = inhibition under setting [1] was 4.45%.

On to `CCC(=O)N1[C@H](C(=O)NCc2ccc(F)cc2)[C@@H](CO)[C@@H]2Cn3c(ccc(C4=CCCCC4)c3=O)[C@@H]21`, for which the activity change, negative = inhibition was 2.81% (inactive) and the Gaussia minus Italica difference amounted to 8.61%. In addition, the activity change, negative = inhibition under setting [1] was -5.8%.

Regarding `C[C@@H]1CN([C@@H](C)CO)C(=O)c2c(c3ccccc3n2C)-c2ccccc2CO[C@@H]1CN(C)Cc1ccc2c(c1)OCCN2C`, the activity change, negative = inhibition is -2.06% (inactive) and the Gaussia minus Italica difference is -4.27%. Further, the activity change, negative = inhibition under setting [1] is 2.22%.
